Measurements reported in PubChem BioAssay (NCI).
Compounds without any hit were thinned out: in the full panel of roughly 83,000, 20% have a hit.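 Single-concentration screen, 48 h exposure, 96-well plates. Endpoint: percent growth. Below 10 = active.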 Unmarked numbers belong to inactive results. The source made the active and inactive calls.

How the values were obtained:
Test in all cases: NCI-60 one-dose screen, 48 h (100 = growth as untreated, 0 = no growth, -100 = all killed)
Details in all cases: 10 µM unless noted
SK-MEL-2 melanoma = system: SK-MEL-2 melanoma
EKVX NSCLC = system: EKVX NSCLC
SN12C renal = system: SN12C renal
UO-31 renal = system: UO-31 renal
TK-10 renal = system: TK-10 renal
ACHN renal = system: ACHN renal
CAKI-1 renal = system: CAKI-1 renal
A498 renal = system: A498 renal
CCRF-CEM leukemia = system: CCRF-CEM leukemia
MOLT-4 leukemia = system: MOLT-4 leukemia

Compound	growth (SK-MEL-2 melanoma)	growth (EKVX NSCLC)	growth (SN12C renal)	growth (UO-31 renal)	growth (TK-10 renal)	growth (ACHN renal)	growth (CAKI-1 renal)	growth (A498 renal)	growth (CCRF-CEM leukemia)	growth (MOLT-4 leukemia)
CC(C)=CCC[C@H](C)c1ccc(C)c2c1OCN(CCO)C2	99.2%	97.2%	79.6%	42.4%	88.4%	90.1%	91.6%	47.2%	87.5%	101%
COCCn1c(Nc2ccc(C(=O)NO)cc2)nc2ccccc21	39.6%	56.5%	66.3%	50.3%	26.7%	57.1%	47.3%		48.5%	33.4%
COc1ccc(/C(=C\c2ccc3c(c2)OCO3)C(=O)Nc2nc3ccc(F)cc3s2)cc1OC	95.7%	103%	115%	68.5%	119%	97.5%	86.5%	98.3%		94.4%
COc1c(C(=O)/C=C/c2ccc(C)o2)c(O)cc2occc12	82.2%	68.6%	82.6%	81.2%	100%	97.6%	74.2%	66.6%	84.6%	64%
C=CCN(CCOC(=O)c1ccc([N+](=O)[O-])cc1)CCOC(=O)c1ccc([N+](=O)[O-])cc1	110%	96.1%	143%	69.9%	114%	95%	86.1%	95.2%		96.2%
COCCCNCC(=O)Nc1c(C)cccc1C	112%	104%	104%	88.4%	113%	102%	105%	110%		103%
CCOCC(O)(c1ccc(Cl)cc1)c1ccc(Cl)cc1	102%	94.1%	105%	91.3%	110%	98.7%	88.2%	112%	96.1%	88.7%
COc1cc(-c2n/c(=C\c3c(O)[nH]c4cc(Cl)ccc34)cc3c2=Nc2ccccc2-3)cc(OC)c1OC	72.9%	64.1%	78.4%	74.9%	63%	59.6%	69.1%	94.5%		70.6%
Nc1ccc(N(O)/C=C2\C=CC=CC2=O)cc1N	108%	96.4%	101%	62.5%	133%	76.3%	100%		57.6%	73%
COc1ccc2nc(NC(=O)/C(=C/c3cc(OC)c(OC)c(OC)c3)c3ccc(OC)c(OC)c3)sc2c1	95.6%	77.8%	99.9%	67.4%	98.5%	94.9%	75.9%	95.7%	98.6%	83.7%
CSCCC1NC(=O)C(C(C)=Nc2ccccc2)=C1O (stereo not given)	129%	101%	101%	93.4%	133%	113%	89.3%	102%		119%
O=C1c2ccccc2C(=O)c2c1oc1ccc3ccccc3c21	101%	72.6%	83.2%	61%	169%	79.4%	90.3%	88.5%	94.8%	104%
COc1cc(C2=NOC(c3cc(OC)c(OC)c(OC)c3)C2)ccc1OCCCCOc1cc2c(cc1OC)C(=O)N1CCC[C@H]1C=N2 (stereo not given in full)	1.46% (active)	-39.6% (active)	6.18% (active)	7.06% (active)	-22.4% (active)	5.06% (active)	5.08% (active)	-58.7% (active)		2.1% (active)
CCN(CC)Cc1cc(Nc2ccnc3cc(Cl)ccc23)cc(-c2ccc(Cl)cc2)c1O	80.1%	2.25% (active)	23.6%	-21.4% (active)	5.81% (active)	57.1%	54.8%	48.9%	45%	24%
COc1ccc(-c2oc(=O)ccc2-c2cc(OC)c(OC)c(OC)c2)cc1F	92.8%	99.6%	87.9%	47.3%	88.2%	87.1%	52.9%		57.6%	83.6%
COc1ccc2[nH]c(O)c(/C=c3/ccc4c(c3)N=C(c3ccc(C(F)(F)F)cc3)N=4)c2c1	104%	82.4%	79.9%	91.3%	131%	78%	55.6%	71.7%	23.2%	48%
COc1cc2c(cc1OCCCOc1cc3c(cc1OC)C(=O)N1CCC[C@H]1C=N3)C=CC(C)(C)O2	88.4%	154%	94.3%	96.5%	187%	95.7%	106%	98.8%	6.05% (active)	65%
CC(C)[C@H](CN)NC[C@H](C)NS(=O)(=O)c1ccc(C(C)(C)C)cc1	101%	90%	99.8%	77.1%	93.8%	103%	94.1%	107%	91.5%	92.6%
CN1CCN(Cc2ccc(NC(=O)c3cncc(C#Cc4ccc(N)nc4)c3)cc2C(F)(F)F)CC1	-47.8% (active)	7.69% (active)	4.16% (active)	-1.73% (active)	12.7%	-3.03% (active)	8.16% (active)	-33.8% (active)	13%	5.85% (active)
CCCCC(CCc1ccccn1)C(=O)c1ccccc1 (stereo not given)	116%	102%	122%	79.7%	127%	116%	99.5%	105%		112%
COc1cccc(CC(C)=C(c2ccc(OCCCN(C)C)cc2)c2ccc(OCCCN(C)C)cc2)c1	-76.5% (active)	-83.9% (active)	-84.7% (active)	-97.8% (active)	-93% (active)	-98.3% (active)	-97.7% (active)		-53.3% (active)	-61.4% (active)
c1ccc(C(Nc2ccccn2)(c2ccccc2)c2ccccc2)cc1	74.5%	38.1%	75.9%	35.4%	85.5%	69.3%	63.3%	72%	81.2%	66.3%
O=C(/C=C/c1cccc([N+](=O)[O-])c1)c1ccc(Nc2nc(N3CCCCC3)nc(N3CCCCC3)n2)cc1	105%	92.3%	96.3%	75.1%	108%	102%	89.6%	80.9%		93.4%
C#CC[C@@H]1C[C@]2(C)[C@H]3CC=C4[C@H]5[C@@H](C)[C@H](C)CC[C@]5(C(=O)NCCCCN)CC[C@@]4(C)[C@]3(C)CC[C@H]2C(C)(C)[C@H]1OC(C)=O	101%	96%	73.8%	59.4%	97.7%	89.5%	50.5%	118%	30%	14.9%
O=[N+]([O-])c1cccc(N=C(Nc2cccc([N+](=O)[O-])c2)c2ccccc2)c1	77.9%	81.4%	83.4%	40.5%	78.8%	93.8%	80.3%	104%		59.4%
CC(=O)c1nn(-c2ccccc2)/c(=N\N=C\c2coc3ccc(F)cc3c2=O)s1	107%	81.6%	97.6%	69.6%	163%	94%	82.3%	125%		100%
COc1ccc(-c2nn(-c3cccc(Cl)c3)cc2/C=C2\C(=N)N(c3ccccc3)N=C2N)cc1	69.5%	48.8%	45.9%	6.27% (active)	80.7%	20.7%	-27.6% (active)	75.3%	12.3%	6.35% (active)
Cc1ccc(-c2cnc3sc4ccc(Cl)cc4n23)cc1	103%	67.1%	93%	64.9%	158%	92.2%	84.2%	88.2%		96.7%
